# Measured values: PubChem BioAssay (NCI)
# About 79,000 compounds went through this panel and 15% of them were active in at least one assay; those are over-represented in the sample as a whole. The source made the active and inactive calls. Rule as the data show it: active = growth inhibition above about 70%; inactive = the rest.
# Experiment: NCI Yeast Anticancer Drug Screen. Data for the sgs1 mgt1 strain (AID 161);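 also: 0% = growth of cultures given vehicle only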
# Conditions: S. cerevisiae sgs1 mgt1 strain, at 50.0 µM, hits give high values
# Outline: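 Mutant yeast exposed to compound; growth scored against vehicle-only wells.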
row,Structure (SMILES),growth inhibition
1,CC12CCC(/C(=C/N(O)/C=C3\C(=O)C4(C)CCC3C4(C)C)C1=O)C2(C)C,-30.1% (inactive)
2,O=C(NC(=O)c1ccc(Cl)c(Cl)c1)Nc1ccc(Cl)cc1,-6.35% (inactive)
3,CSC(=Nc1nnc(-c2ccc([N+](=O)[O-])cc2)s1)SC,-23.6% (inactive)
4,COc1cc(C)c(OC)c(C/C=C(\C)CC2=C(CC(C)(C)O)C(=O)[C@]3(C)CCC[C@]3(C)C2)c1,13.7% (inactive)
5,N/N=C1\CC(=O)NC(=O)N1,1.9% (inactive)
6,CC(=O)OC1C(=O)OC(=O)C1OC(C)=O (stereo not given),8.1% (inactive)
7,N#Cc1cc(Cl)ccc1N=Cc1c(Cl)cccc1Cl,39.4% (inactive)
8,CCc1ccccc1NOC,-1.05% (inactive)
9,CSc1nc2c(c(=O)n1C)N=C(c1ccc([N+](=O)[O-])cc1)CC(c1ccccc1)N2 (stereo not given),17.8% (inactive)
10,O=P1(O)c2ccccc2Oc2ccccc21,7.45% (inactive)
11,Cn1c(N)nc2c1c(=O)[nH]c(=O)n2C,5.25% (inactive)
12,C/C=C(\C)C(=O)OC1CC(OC(=O)/C(C)=C/C)C2(C)C3C(=O)C=C(C)C2C3C1(C)C (stereo not given),34.6% (inactive)
13,O=C(O)CCCc1ccc(O)cc1,8.4% (inactive)
14,O=C1CC(c2ccccc2)S(=O)c2ccccc2N1 (stereo not given),-9.9% (inactive)
15,Cc1ccc(S(=O)(=O)NN=C2CC3C4CCC5C4CC3C25)cc1 (stereo not given),15.9% (inactive)
16,CCC(/C=C/c1ccccc1)=N\NC(=O)c1ccc(C)cc1,11.7% (inactive)
17,CCCCC1CCCCC1=O (stereo not given),3.1% (inactive)
18,CCC(C)C/C(C)=N\NC(N)=O (stereo not given),3.1% (inactive)
19,CC(=O)Nc1ccc(/C=C(\NC(=O)c2ccccc2)C(=O)NNS(=O)(=O)c2ccc(C)cc2)cc1,-9.3% (inactive)
20,O=[n+]1c2ccccc2n([O-])c2cn(-c3ccccc3)c(-c3ccccc3)c21,88.3% (active)

row,Structure (SMILES),growth inhibition
1,O=C1c2ccccc2C(=O)N1/N=C1/SC(=Nc2ccccc2)C(=Nc2ccccc2)N1c1ccccc1,15% (inactive)
2,CCCCCCCCCCCC(=O)OCC1OC(n2cc(F)c(=O)[nH]c2=O)C(N)C(OC(=O)CCCCCCCCCCC)C1O (stereo not given),-51.6% (inactive)
3,O=CC(=O)c1cccc([N+](=O)[O-])c1,-3.6% (inactive)
4,O=C(Cc1ccccc1C(=O)O)c1ccccc1,-23.6% (inactive)
5,CC(C)(C)/C(CC(=O)CCC(=O)Nc1ccc(Cl)cc1)=N\NC(N)=S,19.1% (inactive)
6,CCc1ccc(/C(C#N)=C/c2ccccc2Cl)cc1,26.4% (inactive)
7,CCOC(=O)c1cnc2ccccn2c1=O,7.3% (inactive)
8,CSC1NC(c2ccccc2)=C(C#N)C(=O)N1C1OCC(OC(C)=O)C(OC(C)=O)C1OC(C)=O (stereo not given),-39.2% (inactive)
9,COC(=O)/C(=N\N)C(C(=O)C(=O)Nc1nc(=S)[nH][nH]1)c1nc2ccc([N+](=O)[O-])cc2[nH]c1=O (stereo not given),10.1% (inactive)
10,C(/C=C/c1csnn1)=C\c1ccccc1,-4.2% (inactive)
11,Cc1ccc(S(=O)(=O)CNC(=O)C(O)(O)C(F)(F)F)cc1,-9.45% (inactive)
12,C=C(C)C1CCC2(C=O)CCC3(C)C(CCC4C5(C)CCC(O)C(C)(C)C5CCC43C)C12 (stereo not given),25.1% (inactive)
13,CCOC(=O)c1c(C)c(C)n2c1NC(=O)C2,-37.5% (inactive)
14,N/N=C(\NN)c1ccccc1,-4.2% (inactive)
15,Cc1ccc(C2(O)c3ccccc3N=NN2C)cc1 (stereo not given),4% (inactive)
16,O=C1Nc2noc(=O)nc2NO1,-0.35% (inactive)
17,CCCCCCCCCCCCCCCCCC(=O)c1ccc(OC)c(OC)c1,-31.1% (inactive)
18,Cc1cccc(NS(=O)(=O)c2ccc(Cl)cc2)c1C,98.2% (active)
19,CCOC(=O)C1C(=S)NC(=O)C1C#N (stereo not given),1.35% (inactive)
20,CCC1(C#N)N=C(c2ccccc2)c2ccccc2N1C(=O)OC (stereo not given),17.8% (inactive)

# Experiment: NCI Yeast Anticancer Drug Screen. Data for the cln2 rad14 strain (AID 165);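 also: 0% = growth equal to vehicle treated cultures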
# Conditions: S. cerevisiae cln2 rad14 strain, at 50.0 µM, hits give high values
# Outline: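 Growth of compound-exposed yeast (cln2 rad14 genotype) measured and expressed as inhibition relative to vehicle.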
row,Structure (SMILES),growth inhibition
1,CC12CCC(/C(=C/N(O)/C=C3\C(=O)C4(C)CCC3C4(C)C)C1=O)C2(C)C,1.85% (inactive)
2,O=C(NC(=O)c1ccc(Cl)c(Cl)c1)Nc1ccc(Cl)cc1,-32.6% (inactive)
3,CSC(=Nc1nnc(-c2ccc([N+](=O)[O-])cc2)s1)SC,-11.6% (inactive)
4,COc1cc(C)c(OC)c(C/C=C(\C)CC2=C(CC(C)(C)O)C(=O)[C@]3(C)CCC[C@]3(C)C2)c1,4.35% (inactive)
5,N/N=C1\CC(=O)NC(=O)N1,1.8% (inactive)
6,CC(=O)OC1C(=O)OC(=O)C1OC(C)=O (stereo not given),5.25% (inactive)
7,N#Cc1cc(Cl)ccc1N=Cc1c(Cl)cccc1Cl,14.6% (inactive)
8,CCc1ccccc1NOC,-7.15% (inactive)
9,CSc1nc2c(c(=O)n1C)N=C(c1ccc([N+](=O)[O-])cc1)CC(c1ccccc1)N2 (stereo not given),10.7% (inactive)
10,O=P1(O)c2ccccc2Oc2ccccc21,2.9% (inactive)
11,Cn1c(N)nc2c1c(=O)[nH]c(=O)n2C,13.2% (inactive)
12,C/C=C(\C)C(=O)OC1CC(OC(=O)/C(C)=C/C)C2(C)C3C(=O)C=C(C)C2C3C1(C)C (stereo not given),25.6% (inactive)
13,O=C(O)CCCc1ccc(O)cc1,10.7% (inactive)
14,O=C1CC(c2ccccc2)S(=O)c2ccccc2N1 (stereo not given),26.8% (inactive)
15,Cc1ccc(S(=O)(=O)NN=C2CC3C4CCC5C4CC3C25)cc1 (stereo not given),12% (inactive)
16,CCC(/C=C/c1ccccc1)=N\NC(=O)c1ccc(C)cc1,-4.05% (inactive)
17,CCCCC1CCCCC1=O (stereo not given),12.5% (inactive)
18,CCC(C)C/C(C)=N\NC(N)=O (stereo not given),9.2% (inactive)
19,CC(=O)Nc1ccc(/C=C(\NC(=O)c2ccccc2)C(=O)NNS(=O)(=O)c2ccc(C)cc2)cc1,-5.5% (inactive)
20,O=[n+]1c2ccccc2n([O-])c2cn(-c3ccccc3)c(-c3ccccc3)c21,80.5% (active)

row,Structure (SMILES),growth inhibition
1,O=C1c2ccccc2C(=O)N1/N=C1/SC(=Nc2ccccc2)C(=Nc2ccccc2)N1c1ccccc1,26.4% (inactive)
2,CCCCCCCCCCCC(=O)OCC1OC(n2cc(F)c(=O)[nH]c2=O)C(N)C(OC(=O)CCCCCCCCCCC)C1O (stereo not given),4.2% (inactive)
3,O=CC(=O)c1cccc([N+](=O)[O-])c1,11.4% (inactive)
4,O=C(Cc1ccccc1C(=O)O)c1ccccc1,-24.4% (inactive)
5,CC(C)(C)/C(CC(=O)CCC(=O)Nc1ccc(Cl)cc1)=N\NC(N)=S,9.75% (inactive)
6,CCc1ccc(/C(C#N)=C/c2ccccc2Cl)cc1,10.2% (inactive)
7,CCOC(=O)c1cnc2ccccn2c1=O,7.2% (inactive)
8,CSC1NC(c2ccccc2)=C(C#N)C(=O)N1C1OCC(OC(C)=O)C(OC(C)=O)C1OC(C)=O (stereo not given),4.75% (inactive)
9,COC(=O)/C(=N\N)C(C(=O)C(=O)Nc1nc(=S)[nH][nH]1)c1nc2ccc([N+](=O)[O-])cc2[nH]c1=O (stereo not given),11.7% (inactive)
10,C(/C=C/c1csnn1)=C\c1ccccc1,15.8% (inactive)
11,Cc1ccc(S(=O)(=O)CNC(=O)C(O)(O)C(F)(F)F)cc1,27.8% (inactive)
12,C=C(C)C1CCC2(C=O)CCC3(C)C(CCC4C5(C)CCC(O)C(C)(C)C5CCC43C)C12 (stereo not given),15.8% (inactive)
13,CCOC(=O)c1c(C)c(C)n2c1NC(=O)C2,-36.8% (inactive)
14,N/N=C(\NN)c1ccccc1,-47.5% (inactive)
15,Cc1ccc(C2(O)c3ccccc3N=NN2C)cc1 (stereo not given),-16.8% (inactive)
16,O=C1Nc2noc(=O)nc2NO1,-2.5% (inactive)
17,CCCCCCCCCCCCCCCCCC(=O)c1ccc(OC)c(OC)c1,-37.5% (inactive)
18,Cc1cccc(NS(=O)(=O)c2ccc(Cl)cc2)c1C,98.3% (active)
19,CCOC(=O)C1C(=S)NC(=O)C1C#N (stereo not given),0.75% (inactive)
20,CCC1(C#N)N=C(c2ccccc2)c2ccccc2N1C(=O)OC (stereo not given),-28.9% (inactive)
